We go through 23 compounds from PubChem BioAssay (Tox21).

Values joined by “and” are separate entries in the source; they are usually repeats but may differ in a detail not shown here. Equal entries are not always repeated. Results filed as inconclusive are left out. Active and inactive are the calls of the source. Calls follow the shape of the dose curve; as a rule, active = well fitted curve in the direction sought with a large enough effect in the repeat runs; inconclusive = weak or mixed curves; inactive = no such curve, though single readings can be large; an effect the other way counts as inactive or inconclusive.

Experiment [1] can be described thus: A CellTox Green Cytotoxicity Assay to monitor cytotoxicity in HEK293 cells - 32 hour (AID 1224881). Also: nearly all actives have a fitted effect of over 40% in size. Also: potency is read from the fitted curve at half-maximal effect. The method in brief:
(§1)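 HEK293 cells premixed with CellTox Green dye were seeded at 600 cells/well and left 5 h at 37 C/5% CO2 before pin transfer of 23 nL compound in DMSO. Fluorescence from dye bound to dead-cell DNA was read during 40 h treatment.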

Experiment [2] is described as follows: A CellTox Green Cytotoxicity Assay to monitor cytotoxicity in HepG2 cells - 0 hour (AID 1224882). Also: nearly all actives have a fitted effect of over 35% in size. Also: potency is read from the fitted curve at half-maximal effect. Put shortly: (§2)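 HepG2 cells were seeded together with the CellTox Green dye at 600 cells/well, left 5 h at 37 C/5% CO2, then given compounds in DMSO. Fluorescence from dye bound to dead-cell DNA was read repeatedly over 40 h of treatment at 37 C.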
Experiment [3] can be described thus: A CellTox Green Cytotoxicity Assay to monitor cytotoxicity in HepG2 cells - 32 hour (AID 1224883). Also: nearly all actives have a fitted effect of over 50% in size. Also: potency is read from the fitted curve at half-maximal effect. Put shortly:
as §2

Experiment [4] can be described thus: A CellTox Green Cytotoxicity Assay to monitor cytotoxicity in HEK293 cells - 8 hour (AID 1224884). Also: nearly all actives have a fitted effect of over 35% in size. Also: potency is read from the fitted curve at half-maximal effect. The method in brief: as §1
A short description of experiment [5]: qHTS RealTime-Glo MT Cell Viability Assay in HepG2 cells - 16 hour (AID 1224885). Also: nearly all actives have a fitted effect of over 50% in size. Also: potency is read from the fitted curve at half-maximal effect. The method in brief: (§3)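 Viability was tracked continuously by NanoLuc luminescence from prosubstrate reduced by living HepG2 cells, at successive time points over 40 h of compound exposure. Cells with reagent were preincubated 5 h at 37 °C before compound addition.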
A short description of experiment [6]: qHTS RealTime-Glo MT Cell Viability Assay in HEK293 cells - 24 hour (AID 1224886). Also: nearly all actives have a fitted effect of over 50% in size. Also: potency is read from the fitted curve at half-maximal effect. Put shortly: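 Viability tracked continuously by luminescence as live cells reduce a prosubstrate for NanoLuc; HEK293 cells preincubated 5 h, compound-treated at 37 C, and read at 0, 8, 16, 24, 32 and 40 h.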
A short description of experiment [7]: qHTS RealTime-Glo MT Cell Viability Assay in HEK293 cells - 8 hour (AID 1224887). Also: nearly all actives have a fitted effect of over 50% in size. Also: potency is read from the fitted curve at half-maximal effect. The method in brief: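 HEK293 cells mixed with RealTime-Glo reagents (NanoLuc plus cell-permeant prosubstrate) at 600 cells/well, preincubated 5 h at 37 C/5% CO2, then given 23 nL compound in DMSO. Nonlytic luminescence from viable cells was read at 0, 8, 16, 24, 32 and 40 h.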

Experiment [8] can be described thus: A CellTox Green Cytotoxicity Assay to monitor cytotoxicity in HEK293 cells - 16 hour (AID 1224888). Also: nearly all actives have a fitted effect of over 35% in size. Also: potency is read from the fitted curve at half-maximal effect. Put shortly:
as §1

The nature of experiment [9]: qHTS RealTime-Glo MT Cell Viability Assay in HepG2 cells - 0 hour (AID 1224889). Also: nearly all actives have a fitted effect of over 50% in size. Put shortly:
as §3

Experiment [10] is described as follows: A CellTox Green Cytotoxicity Assay to monitor cytotoxicity in HepG2 cells - 8 hour (AID 1224890). Also: nearly all actives have a fitted effect of over 45% in size. Also: potency is read from the fitted curve at half-maximal effect. Put shortly: as §2

In the case of `Clc1ccc(Cl)c(Cl)c1`, the Potency entry in experiment [1], in experiment [2], in experiment [3], in experiment [4], in experiment [5] and in [6] was “inactive” throughout. Besides, the Potency entry in experiment [7], in experiment [8] and in [10] was “inactive” each time. For the same compound, the compound was called inactive in experiment [9].

For `ClCc1ccccc1Cl`, the Potency entry in experiment [1], in experiment [2], in experiment [3], in experiment [4], in experiment [5] and in experiment [6] was “inactive” each time. The Potency entry in [7], in [8] and in [10] was “inactive” each time. In experiment [9], the outcome was inactive.

`CN1CC[C@]23c4c5ccc(O)c4O[C@H]2[C@@H](O)CC[C@H]3[C@H]1C5`: the Potency result in [1], in experiment [2], in experiment [3], in [4], in experiment [5] and in experiment [6] was “inactive” in each case. In addition, the Potency result in [7], in experiment [8] and in experiment [10] was “inactive” in each case. For the same compound, in experiment [9], the result was inactive.

As to `CC(=O)NNc1ccccc1`, the Potency result in experiment [1], in experiment [2], in [3], in experiment [4], in experiment [5] and in [6] was “inactive” throughout. In addition, the Potency result in [7], in [8] and in experiment [10] was “inactive” throughout. Moreover, the outcome in experiment [9] was inactive.

On to `Nc1cccc2ccccc12`, for which the Potency entry in experiment [1], in experiment [2], in experiment [3], in experiment [4], in [5] and in experiment [6] was “inactive” each time. Besides, the Potency entry in experiment [7], in experiment [8] and in experiment [10] was “inactive” throughout. Moreover, the call in experiment [9] was inactive.

Turning to `N#CC(C#N)=Cc1ccc(O)c(O)c1`, the Potency entry in experiment [1], in experiment [3], in [4], in experiment [5], in experiment [6] and in experiment [7] was “inactive” in each case. Also, the Potency entry in experiment [8] and in [10] was “inactive” each time. Moreover, the Potency in experiment [2] was 23.9 µM (active).

On to `OC[P+](CO)(CO)CO`, for which the Potency entry in experiment [1], in experiment [2], in experiment [3], in experiment [4], in [5] and in experiment [6] was “inactive” throughout. Also, the Potency result in [7], in [8] and in experiment [10] was “inactive” each time. Besides, in experiment [9], the compound was classed as inactive.

Consider `O=C(O)c1ccc(=O)[nH]c1`, for which the Potency result in [1], in experiment [2], in experiment [3], in experiment [4], in experiment [5] and in [6] was “inactive” throughout. Also, the Potency result in experiment [7], in [8] and in experiment [10] was “inactive” each time. Moreover, in [9], the call was inactive.

As to `CCOP(=S)(OCC)Oc1ccc(S(C)=O)cc1` (stereo not given), the Potency result in experiment [1], in experiment [2], in experiment [3], in experiment [4], in experiment [5] and in [6] was “inactive” each time. For the same compound, the Potency entry in experiment [7], in experiment [8] and in experiment [10] was “inactive” each time.

Take `NNCCO`: the Potency result in [1], in experiment [2], in [3], in experiment [4], in experiment [5] and in experiment [6] was “inactive” each time. Besides, the Potency result in experiment [7], in experiment [8] and in experiment [10] was “inactive” throughout. Further, the call in experiment [9] was inactive.

Turning to `c1ccc2c(c1)-c1cccc3cccc-2c13`, the Potency entry in [1], in [2], in experiment [3], in experiment [4], in experiment [5] and in [6] was “inactive” each time. Moreover, the Potency result in [7], in experiment [8] and in experiment [10] was “inactive” each time. Further, the compound was called inactive in [9].

Regarding `N#CC1(N=NC2(C#N)CCCCC2)CCCCC1`, the Potency result in [1], in [2], in experiment [3], in experiment [4], in [5] and in [6] was “inactive” throughout. Moreover, the Potency result in experiment [7], in [8] and in experiment [10] was “inactive” each time. For the same compound, the compound was called inactive in [9].

With `CC(C)(C)NCC(O)c1cc(Cl)c(N)c(C(F)(F)F)c1` (stereo not given), the Potency entry in experiment [1], in [2], in experiment [3], in [4], in [5] and in experiment [6] was “inactive” throughout. The Potency result in [7], in [8] and in experiment [10] was “inactive” throughout. Further, the outcome in experiment [9] was inactive.

Turning to `OCCCl`, the Potency entry in experiment [1], in experiment [2], in [3], in experiment [4], in experiment [5] and in experiment [6] was “inactive” throughout. Further, the Potency entry in [7], in [8] and in experiment [10] was “inactive” in each case. Moreover, the outcome in experiment [9] was inactive.

In the case of `O=C1NC(=O)C(=O)C(=O)N1`, the Potency result in [1], in experiment [2], in [3], in experiment [4], in experiment [5] and in [6] was “inactive” each time. Besides, the Potency entry in [7], in experiment [8] and in experiment [10] was “inactive” in each case.

With `C1CCNCC1`, the Potency result in [1], in [2], in experiment [3], in experiment [4], in [5] and in experiment [6] was “inactive” throughout. The Potency entry in experiment [7], in [8] and in experiment [10] was “inactive” each time.

For `CCCC[N+]1(C)[C@@H]2CC(OC(=O)[C@H](CO)c3ccccc3)C[C@H]1[C@@H]1O[C@@H]12` (stereo not given in full), the Potency result in [1], in experiment [2], in experiment [3], in experiment [4], in experiment [5] and in experiment [6] was “inactive” throughout. Also, the Potency result in experiment [7], in [8] and in experiment [10] was “inactive” throughout. For the same compound, the result in experiment [9] was inactive.

As to `C[CH2][Hg][S]c1ccccc1C(=O)O`, the Potency in experiment [1] was 7.76 µM (active) and 4.77 µM (active); in experiment [3], 3.09 µM (active) and 2.13 µM (active); in [4], 4.77 µM (active); in experiment [5], 2.45 µM (active) and 2.13 µM (active); in experiment [6] it was 1.1 µM (active) and 1.34 µM (active); in [7] it was 3.09 µM (active) and 4.25 µM (active). The Potency in experiment [8] was 4.77 µM (active); in [10], 7.76 µM (active) and 2.39 µM (active). Moreover, in [2], the Potency entry was “inactive”. In addition, in experiment [9], the result was inactive.

With `Oc1cccc(Cl)c1`, the Potency result in experiment [1], in experiment [2], in experiment [3], in experiment [4], in experiment [5] and in [6] was “inactive” each time. Moreover, the Potency result in experiment [7], in experiment [8] and in [10] was “inactive” throughout.

`C[C@H](N)[C@H](O)c1ccc(O)c(O)c1`: the Potency in experiment [1] is 19 µM (active); in experiment [2] it was 26.8 µM (active); in [3] it was 21.3 µM (active); in [4], 19 µM (active); in experiment [8], 21.3 µM (active); in experiment [10], 26.8 µM (active). In addition, the Potency entry in experiment [5], in experiment [6] and in experiment [7] was “inactive” each time. For the same compound, in [9], the compound was called inactive.

Regarding `CCOP(=S)(S)OCC`, the Potency entry in experiment [1], in experiment [2], in experiment [3], in [4], in experiment [5] and in experiment [6] was “inactive” each time. In addition, the Potency result in experiment [7], in experiment [8] and in experiment [10] was “inactive” in each case. Besides, in [9], the compound was called inactive.

`CNC(=O)Oc1cccc(N=CN(C)C)c1`: the Potency entry in experiment [1], in [2], in experiment [3], in experiment [4], in experiment [5] and in experiment [6] was “inactive” in each case. Further, the Potency entry in experiment [7], in experiment [8] and in [10] was “inactive” in each case. Besides, in experiment [9], the compound was called inactive.

In the case of `CC[N+]1(CCOC(=O)C(O)(c2ccccc2)c2ccccc2)CCCCC1`, the Potency entry in [1], in experiment [2], in experiment [3], in [4], in experiment [5] and in [6] was “inactive” each time. In addition, the Potency result in experiment [7], in experiment [8] and in experiment [10] was “inactive” each time. Moreover, in experiment [9], the compound was called inactive.
